The text below walks through data of PubChem BioAssay.

Assay [1] in a line: inhibitors of TNFa-induced NFkB p65 translocation, primary screen, imaging, HUVEC, MLSMR starter and 10KST1 sets (AID 438;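 active = inhibition above 20% together with a positive visual image hit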;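 also: compound added about 3h40 before a 20 min TNFalpha stimulation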;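 as to inhibition: signal is the nuclear over cytoplasmic p65 intensity ratio per well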). The note with it: HUVEC TNFa-induced p65 nuclear translocation; cell count: measured here: nuclei count (cytotoxicity indicator), at 2.08 µM; inhibition: at 2 µM, stronger effect = higher value, 0% TNFa-plus-vehicle, 100% no-TNFa wells.
Assay [2] in a line: endothelial E-selectin expression blockers – imaging, HUVEC, immunofluorescence, MLSMR starter and 10KST1 sets, primary screen (AID 487;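 active = visually confirmed hit in the image check and inhibition above 20%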;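 as to inhibition: signal is fraction of cell area covered by stained E-selectin grains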;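 as to nuclei count: 100% = median nuclei count of all wells on the same plate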). The conditions noted are these: HUVEC TNFalpha-induced E-selectin immunofluorescence imaging, at 2 µM; inhibition: stronger effect = higher value; nuclei count: measured here: cell number, toxicity.
The nature of assay [3]: Primary imaging screen for DUSP6 inhibitors that restore phospho-Erk in transfected HeLa cells, chemical complementation (AID 609;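 active = compounds giving at least 50% inhibition in the cell-based MKP-3 phosphatase rescue imaging test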;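 as to inhibition: phospho-Erk level distribution per well compared with pooled transfected vehicle control wells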). The note with it: HeLa MKP-3 transfected, phospho-Erk imaging KS statistic, at 10 µM, cells stimulated with TPA for 15 min.
Assay [4] deals with Dual specificity protein phosphatase 6 (Homo sapiens) (UniProt Q16828). The description is as above. The note with it: HeLa MKP-3 transfected, phospho-Erk imaging KS statistic; at 10 µM; stronger effect = higher value; cells stimulated with TPA for 15 min.
In assay [5] the target is Voltage-gated potassium channel subunit beta-2 (Rattus norvegicus) (UniProt P62483). In words: inhibitors of rat Kvbeta2 reductase activity – biochemical, NADPH fluorescence, primary screen (AID 622;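 active = fluorescence slope higher than the sample average by over 3 SD, cut at about -0.22 in these data, passing the limit was not always enough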;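 also: slope of raw intensity against log time taken from 70 to 1610 s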). The note with it: recombinant KvBeta, 4-cyanobenzaldehyde reduction, at 10 µM, stronger effect = higher value.
The target is the same in assay [6]. In words: enhancers of rat Kvbeta2 NADPH turnover – biochemical, NADPH fluorescence, primary screen (AID 623).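 Also: fluorescence intensity change per second fitted from 20 to 320 s.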 The note with it: Recombinant KvBeta, NADPH fluorescence decrease slope, 10 min; at 10 µM; stronger effect = lower value.
The target of assay [7] is Alpha-2C adrenergic receptor (Homo sapiens) (UniProt P18825). In words: compounds altering alpha2C-coupled GIRK flux – cell-based, HEK293 alpha2C/GIRK1/2, thallium flux, primary screen (AID 624;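 active = fluorescence slope after compound addition differing from the mean of all screened samples at 99.7% confidence, in either direction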;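 also: slope of fluorescence ratio to pre-addition baseline per second over 15 to 24 s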). The conditions noted are these: thallium flux BTC fluorescence, at 10 µM, actives lie on both sides.
A short description of assay [8]: inhibitors of larval lipid processing in zebrafish, primary screen, whole organism, PED6 fluorescence, gall bladder and intestine (AID 686;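 active = a full or partial loss of lipid-probe fluorescence in the fish gall bladder, intestine or both, judged by eye; inactive = no fluorescence loss, or compound toxic to the fish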;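 also: larvae 5 to 7 days old with five fish per well; signal comes from phospholipase A2 cleavage of quenched PED6 carried via bile; overnight exposure to compound and PED6 before scoring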). The conditions noted are these: Zebrafish larvae PED6 lipid processing, fluorescence scoring; screened at 20 µM (by protocol).
The nature of assay [9]: loss of swimming-algae plug formation – whole organism, Chlamydomonas reinhardtii, WT vs cilia-less mutant, absorbance, 96-well, primary screen (AID 463189;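 active = inhibition at or above 50% relative to wild type and mutant plate controls; inactive = inhibition below 50%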;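 also: 0% = wild type cc124 cells in DMSO and 100% = ciliumless bld1 mutant cells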). The conditions noted are these: Chlamydomonas reinhardtii gravitaxis, OD600 absorbance, 2 days; at 10 µM; stronger effect = higher value.
Setting [10] is: measured here: cell density z-score.
The mark [11] stands for this setting: measured here: nuclear c-Myc green intensity z-score.
Where [12] appears, read: measured here: nuclear pErk red intensity z-score, stronger effect = higher value.

Activity calls are given as the source filed them.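 The calls were made as follows, unless noted: active = NADPH fluorescence slope more negative than the mean of all samples by about 3 SD, 99.7% confidence; inactive = the rest.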

Sequence of Voltage-gated potassium channel subunit beta-2 (Rattus norvegicus) (P62483 whole entry, looked up): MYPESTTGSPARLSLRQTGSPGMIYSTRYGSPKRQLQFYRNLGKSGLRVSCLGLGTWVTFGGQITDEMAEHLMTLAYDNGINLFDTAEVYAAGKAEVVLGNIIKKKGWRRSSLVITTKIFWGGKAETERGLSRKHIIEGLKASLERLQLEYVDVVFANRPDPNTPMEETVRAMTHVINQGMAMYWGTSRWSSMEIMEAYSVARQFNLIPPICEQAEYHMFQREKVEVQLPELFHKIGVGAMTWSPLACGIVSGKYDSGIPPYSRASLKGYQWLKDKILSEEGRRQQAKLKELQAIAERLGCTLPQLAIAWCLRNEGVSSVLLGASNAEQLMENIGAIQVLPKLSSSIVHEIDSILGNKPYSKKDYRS
Sequence of Alpha-2C adrenergic receptor (Homo sapiens) (P18825 whole entry, looked up): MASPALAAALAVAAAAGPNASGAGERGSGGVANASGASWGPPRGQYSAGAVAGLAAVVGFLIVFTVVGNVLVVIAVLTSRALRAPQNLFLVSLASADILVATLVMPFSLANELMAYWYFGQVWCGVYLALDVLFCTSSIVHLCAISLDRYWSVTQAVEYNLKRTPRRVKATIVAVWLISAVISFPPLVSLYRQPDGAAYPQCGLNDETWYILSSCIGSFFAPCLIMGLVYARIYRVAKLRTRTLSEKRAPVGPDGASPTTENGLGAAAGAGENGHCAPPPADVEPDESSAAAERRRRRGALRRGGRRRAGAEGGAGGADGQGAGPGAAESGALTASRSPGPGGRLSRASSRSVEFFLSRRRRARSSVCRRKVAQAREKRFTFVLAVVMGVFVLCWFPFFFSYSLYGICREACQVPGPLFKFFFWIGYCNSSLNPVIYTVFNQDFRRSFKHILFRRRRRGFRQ
Sequence of Dual specificity protein phosphatase 6 (Homo sapiens) (Q16828 whole entry, looked up): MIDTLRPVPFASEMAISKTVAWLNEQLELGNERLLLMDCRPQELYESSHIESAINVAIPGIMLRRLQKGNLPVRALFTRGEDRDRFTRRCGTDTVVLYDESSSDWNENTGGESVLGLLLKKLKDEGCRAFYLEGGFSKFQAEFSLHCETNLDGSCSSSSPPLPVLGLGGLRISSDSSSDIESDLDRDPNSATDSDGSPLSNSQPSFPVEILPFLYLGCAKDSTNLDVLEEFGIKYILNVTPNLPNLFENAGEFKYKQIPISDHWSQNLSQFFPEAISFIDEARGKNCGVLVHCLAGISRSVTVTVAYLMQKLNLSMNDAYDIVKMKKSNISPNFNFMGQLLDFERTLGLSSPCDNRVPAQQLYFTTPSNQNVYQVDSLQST

As a reminder, the inhibition is the relative decrease from the control value, in per cent. In the case of `COc1ccc(Cl)cc1N=Cc1c(O)cc(C)oc1=O`, in [1], the cell count was determined as 347. The inhibition in [1] was -4.9% (inactive); in assay [2], -136% (inactive); in assay [4] it was 12.3% (inactive); in [9] it was 16.9% (inactive). The same molecule had a nuclei count in assay [2] of 189%. For the same molecule, the figures for the z-score in assay [3] (setting [10]), in assay [3] (setting [11]) and in assay [3] (setting [12]) were 0.57, -0.693 and 0.874, respectively. The fluorescence slope in assay [5] was -0.415 (inactive). The NADPH fluorescence slope in assay [6] is -0.0002 (inactive). The slope in assay [7] was 0.00387 (inactive). Further, the result in assay [8] was inactive.
As to `CCN(CC)CCN1C(=O)C(=O)/C(=C(/O)c2ccc(F)cc2)C1c1cccnc1` (centres undefined), the cell count in [1] stood at 488. Besides, the inhibition is -18.4% (inactive) in assay [1], -35.7% (inactive) in [2], -2.47% (inactive) in [4] and -7.28% (inactive) in assay [9]. This molecule also showed a nuclei count in assay [2] of 128%. The figures for the z-score in assay [3] (setting [10]), in [3] (setting [11]) and in [3] (setting [12]) were -0.0126, -0.441 and 0.45, respectively. For the same molecule, the fluorescence slope in assay [5] is -0.493 (inactive). In addition, in assay [6], the NADPH fluorescence slope is -5.5e-05 (inactive). In addition, in assay [7], the slope was 0.00472 (inactive). Further, the call in [8] was inactive.
Regarding `CC1(C)Cc2c(sc3c4nnnn4c4nnnn4c23)CO1`, the cell count in assay [1] worked out at 634. Further, the inhibition in assay [1] is -12.5% (inactive); in assay [2] it was -30.9% (inactive); in [4], 20.8% (inactive); in assay [9], 27.1% (inactive). The molecule further yielded a nuclei count in assay [2] of 164%. Also, the z-score in assay [3] (setting [10]) was 0.452; in [3] (setting [11]), 0.0526; in assay [3] (setting [12]) it was 0.417. In addition, the fluorescence slope in [5] is -0.493 (inactive). Further, the NADPH fluorescence slope in assay [6] was -9.6e-05 (inactive). Besides, the slope in assay [7] is 0.0051 (inactive). In [8], the call was inactive.
On to `CCOc1nc(SC(C(C)=O)C(=O)Nc2ccccc2)nc(N(C)C)n1` (centres undefined), for which, in assay [1], the cell count turned out to be 302. Also, the inhibition in assay [1] was -20.6% (inactive); in assay [2], 10.9% (inactive); in assay [4], 10.5% (inactive); in assay [9] it was -7.41% (inactive). The nuclei count in assay [2] was determined as 91.5%. For the same molecule, the figures for the z-score in assay [3] (setting [10]), in [3] (setting [11]) and in [3] (setting [12]) were 0.486, -0.655 and -1.33, respectively. Also, in assay [5], the fluorescence slope is -0.456 (inactive). The NADPH fluorescence slope in assay [6] was -9.6e-06 (inactive). The slope in assay [7] is 0.00845 (inactive). Moreover, the outcome in [8] was inactive.
As to `COc1ccc(OC)c(NC(=O)CSc2nnc(-c3ccco3)n2-c2ccc(C(=O)O)cc2)c1`, the cell count in [1] came to 494. The inhibition is -27.8% (inactive) in [1], -97.7% (inactive) in assay [2], 11.9% (inactive) in [4] and 2.3% (inactive) in assay [9]. The molecule further registered a nuclei count in assay [2] of 158%. Moreover, the z-score is 0.414 in [3] (setting [10]), -0.401 in assay [3] (setting [11]) and -0.476 in assay [3] (setting [12]). Further, the fluorescence slope in [5] is -0.505 (inactive). In [6], the NADPH fluorescence slope is -3.4e-05 (inactive). Moreover, the slope in [7] was 0.00721 (inactive). Further, the call in [8] was inactive.
Turning to `CCOc1cc(CN2CCOCC2)cc(C(C)=O)c1`, the cell count in assay [1] was 617. Further, the inhibition in [1] was -3.9% (inactive); in [2], -113% (inactive); in assay [4], 15.1% (inactive); in assay [9], 38.5% (inactive). Also, the nuclei count in [2] turned out to be 110%. The figures for the z-score in assay [3] (setting [10]), in assay [3] (setting [11]) and in assay [3] (setting [12]) were 1.86, 1.2 and -0.466, respectively. The fluorescence slope in assay [5] was -0.573 (inactive). Besides, the NADPH fluorescence slope in assay [6] was -1.5e-05 (inactive). Moreover, the slope in [7] is 0.00527 (inactive). Further, the result in [8] was inactive.
As for `COc1ccc(NC2CC(=O)N(C)C2=O)cc1` (centres undefined), the cell count in [1] is 334. In addition, the inhibition was -4.4% (inactive) in assay [1], 15% (inactive) in assay [2], 7.42% (inactive) in [4] and 30.2% (inactive) in assay [9]. In [2], the nuclei count turned out to be 92.4%. The z-score was -0.811 in assay [3] (setting [10]), 0.0749 in [3] (setting [11]) and 1.77 in [3] (setting [12]). Also, the fluorescence slope in assay [5] was -0.424 (inactive). In assay [6], the NADPH fluorescence slope is 1.4e-05 (inactive). In assay [7], the slope is 0.00509 (inactive). The result in [8] was inactive.
In the case of `CCCCCc1ccc(-c2ccc(=O)[nH]n2)cc1`, in assay [1], the cell count amounted to 455. In addition, the inhibition in assay [1] was -1.5% (inactive); in assay [2], -85% (inactive); in assay [4] it was 15.1% (inactive); in assay [9], -28.2% (inactive). Besides, the nuclei count in assay [2] is 107%. The z-score in assay [3] (setting [10]) is 1.16; in assay [3] (setting [11]), -0.256; in [3] (setting [12]), -1.03. In assay [5], the fluorescence slope is -0.516 (inactive). For the same molecule, the NADPH fluorescence slope in [6] was -2.1e-05 (inactive). In addition, the slope in [7] was 0.00535 (inactive). For the same molecule, the result in [8] was inactive.
On to `c1ccc(OCc2nn3c(C4CCCCC4)nnc3s2)cc1`, for which the cell count in assay [1] turned out to be 633. Moreover, the inhibition in [1] was -8.1% (inactive); in assay [2], -110% (inactive); in assay [4], -6.06% (inactive); in assay [9], -1.22% (inactive). This molecule also returned a nuclei count in assay [2] of 167%. Moreover, the figures for the z-score in [3] (setting [10]), in assay [3] (setting [11]) and in [3] (setting [12]) were -0.542, -0.363 and 1.81, respectively. Besides, the fluorescence slope in assay [5] was -0.434 (inactive). The NADPH fluorescence slope in [6] is -0.000186 (inactive). In addition, in assay [7], the slope was 0.00482 (inactive). In [8], the outcome was inactive.
As to `CCN(CC)CCNc1nc2c(c(=O)[nH]c(=O)n2C)n1CCOc1ccccc1`, in [1], the cell count is 501. The inhibition in assay [1] was -1.2% (inactive); in [2], -206% (inactive); in assay [4], 12.3% (inactive); in assay [9], 0.39% (inactive). In [2], this molecule had a nuclei count of 135%. The results for the z-score in [3] (setting [10]), in assay [3] (setting [11]) and in assay [3] (setting [12]) were 0.0299, -1.12 and -0.109, respectively. Also, the fluorescence slope in assay [5] was -0.534 (inactive). Besides, in assay [6], the NADPH fluorescence slope is -4.4e-05 (inactive). Further, the slope in [7] was 0.00521 (inactive). Besides, the molecule was classed as inactive in assay [8].
As for `O=C(O)c1cc2n(n1)C(C(F)(F)F)CC(c1ccccc1)N2` (centres undefined), the cell count in assay [1] is 514. The inhibition in assay [1] was -9.8% (inactive); in assay [2] it was -120% (inactive); in assay [4] it was 3.66% (inactive); in [9] it was -2% (inactive). In [2], this molecule had a nuclei count of 117%. The z-score in assay [3] (setting [10]) was -1.15; in [3] (setting [11]) it was -0.827; in [3] (setting [12]) it was 0.269. For the same molecule, the fluorescence slope in assay [5] is -0.503 (inactive). For the same molecule, in [6], the NADPH fluorescence slope was -0.000107 (inactive). Also, in assay [7], the slope was 0.00535 (inactive). In [8], the call was inactive.
Consider `Cc1ccnc(N2CCN(c3c4c(c(C#N)c5nc6ccccc6n35)CCC4)CC2)c1`, for which the cell count in assay [1] was determined as 585. For the same molecule, the inhibition was -9% (inactive) in assay [1], -90.1% (inactive) in [2], 15.9% (inactive) in assay [4] and -3.36% (inactive) in assay [9]. Moreover, the nuclei count in [2] was found to be 135%. In addition, the z-score in assay [3] (setting [10]) was -0.195; in assay [3] (setting [11]) it was 1.1; in assay [3] (setting [12]), 0.491. Besides, the fluorescence slope in assay [5] is -0.401 (inactive). The NADPH fluorescence slope in assay [6] is -2e-05 (inactive). For the same molecule, the slope in assay [7] is 0.00557 (inactive). Further, the call in assay [8] was inactive.
For `CSc1nc(N)nc(SCC(=O)OC(C)C)c1C#N`, in assay [1], the cell count came to 394. The inhibition is -11.8% (inactive) in [1], -26.4% (inactive) in [2], 0.671% (inactive) in assay [4] and 72.2% (active) in assay [9]. In addition, the nuclei count in [2] was 76.9%. Further, the figures for the z-score in assay [3] (setting [10]), in [3] (setting [11]) and in [3] (setting [12]) were -1.22, -0.698 and -1.26, respectively. The fluorescence slope in assay [5] is -0.371 (inactive). Besides, the NADPH fluorescence slope in [6] is 5e-05 (inactive). The slope in assay [7] is 0.00629 (inactive). The molecule was classed as inactive in assay [8].
